# CHO-K1 Ca antag: M1 antagonist counterscreen hit in parental CHO-K1 cells; ATP-induced calcium, Fluo-8 fluorescence; inhibition, % at 3 µM; 360,000 tested, 0.6% active;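 active = inhibition above a per-plate cutoff, the plate's mean sample inhibition plus 3 SD, cut at about 24% in these data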;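 note: 0% = DMSO plus EC80 ATP and 100% = DMSO alone without ATP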
# CHO-K1 Ca ag: counter-screen for M1 agonists: effect in parental CHO-K1 cells; Fluo-8 calcium fluorescence; scaled to maximal ATP response, vehicle zero; 360,000 tested, 0.48% active; activation, % at 3 µM; in the data active = activation above about 15%;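 note: untransfected CHO-K1 host cells lacking M1 receptor as counterscreen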
# M1 antag: blocks human M1 muscarinic receptor | CHO-K1 hM1, Fluo-8 calcium fluorescence, ACh EC80 antagonist | P11229 | inhibition, % at 3 µM | 360,000 tested, 1.3% active;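 active = percent inhibition above its own plate's cutoff, namely the mean of that plate's compound wells plus 3 SD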;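 note: peak over basal fluorescence ratio during 140 s after agonist addition; 0% = ACh EC80 plus DMSO and 100% = DMSO alone without agonist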
# Target sequence (P11229 whole entry, looked up): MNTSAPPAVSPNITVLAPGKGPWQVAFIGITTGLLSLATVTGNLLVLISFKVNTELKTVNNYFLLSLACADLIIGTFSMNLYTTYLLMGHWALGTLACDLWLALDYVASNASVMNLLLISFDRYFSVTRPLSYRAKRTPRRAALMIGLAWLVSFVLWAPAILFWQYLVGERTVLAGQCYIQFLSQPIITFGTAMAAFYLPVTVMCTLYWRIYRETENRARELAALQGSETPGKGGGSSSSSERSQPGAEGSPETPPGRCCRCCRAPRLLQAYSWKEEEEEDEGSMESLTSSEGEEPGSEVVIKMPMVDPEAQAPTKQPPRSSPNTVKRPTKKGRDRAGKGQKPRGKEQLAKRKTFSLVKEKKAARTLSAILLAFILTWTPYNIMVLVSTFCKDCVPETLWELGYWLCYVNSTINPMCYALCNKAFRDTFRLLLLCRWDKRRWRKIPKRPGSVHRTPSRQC
# M1 ag: agonists of human M1 muscarinic receptor; 360,000 tested, 0.33% active; P11229; CHO-K1 hM1, Fluo-8 calcium fluorescence, agonist mode; 0% DMSO, 100% acetylcholine EC100; activation, % at 3 µM;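 active = activation above the run's mean compound activation plus 3 SD, cut at about 16% in these data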;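 note: peak over basal fluorescence ratio within a 140 s kinetic read after compound addition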
# CHO-K1 Ca PAM: nonselective activator or artifact in parental CHO-K1 calcium assay; activation, % at 3 µM; 360,000 tested, 0.02% active; ATP EC20, Fluo-8 calcium fluorescence; 0% at ATP EC20, 100% at ATP max;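 active = activation above the run cutoff, the mean activation of all test compounds plus 3 SD, cut at about 40% in these data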;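 note: peak over basal fluorescence ratio in a 140 s read after ATP addition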
# CHRM1 PAM: human CHRM1 positive allosteric modulation | P11229 | 360,000 tested, 0.088% active | activation, % at 3 µM | AID 588819 | CHO-K1 hM1, Fluo-8 calcium fluorescence, ACh EC20; 0% = ACh EC20, 100% = maximal ACh; in the data active = activation above about 19%, passing the limit was not always enough
# Numbers without * were called inactive. Shown are actives, neighbours in structure and some others; about 2.3% of the full set was active somewhere.
SMILES,CHO-K1 Ca antag,CHO-K1 Ca ag,M1 antag,M1 ag,CHO-K1 Ca PAM,CHRM1 PAM
Oc1ccccc1-c1n[nH]c(-c2ccccc2O)n1,-3,17*,14,7,-5,-8
O=C(/C=C/c1c(Cl)cccc1Cl)NCCCn1ccnc1,-6,0,-6,-6,10,9
COc1ccc(CC(=O)NCc2ccc(Cl)cc2)cc1S(=O)(=O)N1CCOCC1,0,1,1,0,7,5
CCN(CC)S(=O)(=O)c1cccc(NC(=O)/C=C/c2cccc([N+](=O)[O-])c2)c1,8,16*,20,4,-9,-23
COc1cccc(N=Nc2ccc3cccnc3c2O)c1,12,38*,31*,30*,-12,-20
OC[C@@H]1CN(Cc2ccco2)C[C@H](n2cnc3c(NC4CC4)ncnc32)O1,-7,1,-10,-1,20,10
CCOC(=O)C(C(=O)OCC)c1cc(Br)c2noc3c2c1C(=O)c1ccccc1-3,23,8,35*,8,12,2
CCOc1ccc2[nH]c(=O)c(C(c3nnnn3C3CCCCC3)N3CCN(CC)CC3)cc2c1 (stereo unspecified),-3,3,22*,-6,20,-20
O=c1c2ccccc2sn1-c1ccccc1,24,0,6,7,-18,8
CN1/C(=C\C(=O)CSc2ncn[nH]2)C(C)(C)c2ccccc21,26*,4,20,-1,-11,-9
CCOC(=O)C1CCCN(C(=O)c2cccc(NC(=O)C(CC)CC)c2)C1 (stereo unspecified),24*,0,-2,-2,-19,6
O=C(CSc1nc2ncccc2[nH]1)c1ccc2c(c1)OCO2,3,1,-19,-2,-4,14
COc1cccc(OCc2nn3c(=O)c(-c4ccccc4)nnc3s2)c1,1,2,-15,-4,-17,6
C[C@H](NC(=O)c1nc[nH]c1C(=O)N[C@@H](CCCCN)C(=O)OC(C)(C)C)C(=O)OCc1ccccc1,-11,0,4,-4,5,2
Cc1[nH]n2c(=O)c(C#N)c(-c3ccccc3)nc2c1-c1ccccc1,28*,0,1,-3,4,1
COc1ccccc1C1C(C#N)=C(N)Oc2cc(C)n(Cc3ccccn3)c(=O)c21 (stereo unspecified),16,0,-5,-3,-4,11
CC(Sc1nnc2n1CCCCC2)C(=O)Nc1cccc(S(=O)(=O)N2CCOCC2)c1 (stereo unspecified),9,0,-11,-8,-14,12
S=c1[nH]nc(-c2cccs2)n1/N=C/c1c(Cl)cccc1Cl,-15,6,11,20*,21,4
O=C(Nc1c(Cl)cccc1Cl)Oc1cccc2cccnc12,-1,1,-4,-12,13,2
COC(=O)/C(C#N)=C\c1c(OC)[nH]c2ccccc12,-1,4,7,0,1,-1
O=C(O)c1c(-c2ccccc2)c2oc3ccccc3c2[nH]c1=O,29*,0,7,-2,-5,-4
Cc1cc(C)nc(-n2nc(C)cc2NC(=O)CN2CCCC2)n1,-5,1,-4,-5,18,3
COc1ccc(N2C(=O)CC(N3CCN(S(=O)(=O)c4cc(C)ccc4C)CC3)C2=O)cc1 (stereo unspecified),12,16*,5,-4,2,-5
c1ccc(-c2cnn3c(-c4ccccc4)c(-c4ccccc4)nc3n2)cc1,28*,31*,41*,52*,11,-9
O=C(COc1ccc(-c2ccccc2)cc1)Nc1cccnc1,15,18*,39*,2,-11,-14
CC(C)(C)c1ccc(-n2ncc3c2CCCC3NC(=O)CCn2cncn2)cc1 (stereo unspecified),9,1,54*,-5,-26,-23
Cc1cccc(C)c1NC(=O)C(c1ccc([N+](=O)[O-])cc1)N(C)C(=O)c1ccccn1 (stereo unspecified),-7,1,-7,-3,21,10
CCOc1ccccc1Nc1cc(C)c2cccc(C)c2n1,6,-1,-4,-4,-10,9

# Screening results from PubChem BioAssay.
